High-throughput results (PubChem)
SENP8 block-1: inhibitors of human SENP8 protease | Q96LD8 | recombinant SENP8, Nedd8 substrate fluorescence | inhibition, % at 20 µM | actives 0.64% (n = 360,000) | AID 602440; in the data active = inhibition mostly above about 40%, no sharp cut-off; inactive = mostly below about 27%
Target sequence (Q96LD8 whole entry, looked up): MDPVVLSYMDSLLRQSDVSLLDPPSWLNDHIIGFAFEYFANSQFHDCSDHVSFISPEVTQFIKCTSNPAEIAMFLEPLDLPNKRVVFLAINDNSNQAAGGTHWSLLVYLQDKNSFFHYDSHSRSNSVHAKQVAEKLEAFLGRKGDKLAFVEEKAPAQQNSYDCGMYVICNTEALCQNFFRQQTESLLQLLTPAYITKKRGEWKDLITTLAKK
SENP8 block-2: inhibitors of human SENP8 protease; purified SENP8, Z-RLRGG-aminoluciferin cleavage, luminescence; inhibition, % at 10 µM; actives 1.2% (n = 330,000); AID 2540; in the data active = inhibition above about 50%
SENP7 inh: SENP7 protease inhibition. Q9BQF6. recombinant SENP7, Z-RLRGG-aminoluciferin luminescence, 40 min. inhibition, % at 5 µM. actives 1.5% (n = 330,000). AID 434973;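 active = inhibition above about 50% at the single test dose, limit read from the data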
SENP6 inh: inhibitors of human SENP6 protease; Recombinant SENP6 catalytic domain, aminoluciferin luminescence; inhibition, % at 10 µM; actives 1.8% (n = 330,000);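 active = inhibition above about 50% at the single tested dose, limit read from the data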
Target sequence (Q9GZR1 628-1112 limits assumed): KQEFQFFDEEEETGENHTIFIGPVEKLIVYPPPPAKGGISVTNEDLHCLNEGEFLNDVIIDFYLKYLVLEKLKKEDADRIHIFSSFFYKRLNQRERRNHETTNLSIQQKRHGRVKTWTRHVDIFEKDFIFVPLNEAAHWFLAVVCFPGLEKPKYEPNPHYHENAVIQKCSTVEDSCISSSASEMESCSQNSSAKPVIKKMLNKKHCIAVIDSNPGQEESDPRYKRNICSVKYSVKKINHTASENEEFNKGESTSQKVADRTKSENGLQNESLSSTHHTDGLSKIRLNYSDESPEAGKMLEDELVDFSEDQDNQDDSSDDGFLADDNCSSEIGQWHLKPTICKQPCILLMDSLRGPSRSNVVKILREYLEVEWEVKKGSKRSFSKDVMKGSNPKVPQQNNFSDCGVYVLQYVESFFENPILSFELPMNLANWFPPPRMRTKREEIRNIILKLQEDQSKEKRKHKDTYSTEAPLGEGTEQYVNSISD
HSP90 inh: blocks HSP90-mediated luciferase refolding in reticulocyte lysate; Rabbit reticulocyte lysate, luciferase refolding luminescence, 3 h; inhibition, % at 5.6 µM; actives 0.91% (n = 290,000); AID 1789;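 active = inhibition above the screen-wide mean plus 3 SD, computed separately per campaign, cut at about 16% in these data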;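 also: inhibitors lower the luminescence because luciferase stays unfolded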
Platelet DG rel: platelet dense granule release activity; human platelet-rich plasma, SFLLRN dense granule ATP release, luminescence; actives 0.22% (n = 300,000); inhibition, %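 (compounds screened at 7.5 µM in platelet-rich plasma)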;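 active = mean replicate score, as percent of positive control, at or above 50; inconclusive = mean below 50 but at least one replicate at or above 50; inactive = mean and every replicate below 50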
Of the large screens only hits and unclear results are named; the others gave an inactive call. Rows were chosen to be rich in hits. Some 2.8% of all compounds tested hit in one or more screens of this group.

OC1CN=C2C=CC=CN2C1 (stereo unspecified)	Platelet DG rel 54
O=C1/C(=C\c2cc(Cl)c(O)c(Cl)c2)SC(=S)N1Cc1ccccc1	SENP8 block-1 48.1 (no result: SENP8 block-2, SENP7 inh, SENP6 inh)
Cc1cc(Nc2nc(Cl)c(Cl)cc2Cl)n(-c2ccccc2)n1	HSP90 inh 26.4
COc1ccc(-n2nc(C(=O)N(C)C)nc2-c2ccccc2)cc1	none
CC1CC(=O)NN=C1c1ccc(N)c([N+](=O)[O-])c1 (stereo unspecified)	Platelet DG rel 60.9
FC(F)(F)c1cc(Cl)c2nc(-c3ccccc3)c(Cc3ccsc3)n2c1	none (no result: SENP8 block-2, SENP7 inh, SENP6 inh, HSP90 inh, Platelet DG rel)
COc1ccc(OC)c(/C=N\Nc2nccs2)c1	none (no result: HSP90 inh)
COc1ccc(-c2coc3cc(OC)cc(O)c3c2=O)cc1	SENP7 inh 62.6
O=C(CN(c1cccc([N+](=O)[O-])c1)S(=O)(=O)c1ccccc1)NCc1ccccc1	Platelet DG rel 57.4
O=C(CNC(=O)c1ccccc1Cl)c1ccccc1	none
COc1cc(/C=N/NC(=O)CCc2ccccc2)ccc1O	none
O=C1Nc2ccccc2Nc2ncccc21	Platelet DG rel 61.5
COc1ccc(CCN=Cc2c(C)[nH]n(-c3ccc([N+](=O)[O-])cc3)c2=O)cc1OC	none
Nc1cc2nc3ccccc3oc-2cc1=O	SENP8 block-1 44 (no result: Platelet DG rel)
O=C(O)c1cc2c(ccc3ccccc32)o1	none
CCCCCOC(=O)c1c(N)n(CCOC)c2nc3ccccc3nc12	SENP8 block-2 63, SENP7 inh 64
CC(C)(C)c1ccc(OCc2ccc(C(=O)N/N=C/c3ccc(O)c(O)c3)cc2)cc1	HSP90 inh 16.6
COc1cccc(C=NNC(=O)c2ccncc2)c1O	none (no result: SENP8 block-2, SENP7 inh, SENP6 inh, HSP90 inh, Platelet DG rel)
COC(=O)c1cccc(NC(=O)CSc2nnc(C)o2)c1	none
O=C(CSc1nncs1)Nc1ccc(Cl)cc1C(F)(F)F	none (no result: HSP90 inh)
CN(CC(=O)Nc1ccc(F)cc1)C(=O)COC(=O)c1cc(S(=O)(=O)N(C)C)ccc1N1CCCC1	none (no result: HSP90 inh)
O=C(/C=C/c1ccccc1)NCCSc1ccc(Cl)cc1	SENP8 block-1 40
Cc1ccc(C(=O)NCC(=O)OCC(=O)N(CC(C)C)c2c(N)n(Cc3ccccc3)c(=O)[nH]c2=O)cc1C	none (no result: HSP90 inh)
c1ccc(-c2nc(-c3cccs3)[nH]c2-c2ccccc2)cc1	none
COc1ccccc1OCc1nc2ccccc2[nH]1	none
COCCn1c(-c2ccc(Br)cc2)nc2oc3cc(OC)ccc3c(=O)c2c1=O	none
Cc1ccc2oc(C(=O)N3CCC(O)(c4ccccc4)CC3)c(C)c2c1	none
COc1ccc(Cl)cc1NC(=O)c1cccc(-n2cnnn2)c1	none (no result: HSP90 inh, Platelet DG rel)
COc1cccc(C(=O)N/N=c2\sc3ccccc3n2C)c1	none
CC(C)(C)NC(=O)Nc1cccc(Cl)c1Cl	none
CCOc1c(OC(C)=O)ccc(/C=C/c2ccc3cccc(OC(C)=O)c3n2)c1[N+](=O)[O-]	none
O=C(N/N=C/c1ccc(Cl)c([N+](=O)[O-])c1)c1cc(-c2ccc3c4c(cccc24)CC3)n[nH]1	Platelet DG rel 52.2
CN(C)C(=O)COc1ncnc2sc(-c3ccccc3)cc12	none
CC(C)c1nnc(NC(=O)CCC(=O)NC2CC2)s1	Platelet DG rel 55
Cc1ccc(N=Nc2c(N)[nH]n3c(=O)cc(-c4ccccc4)nc23)cc1	SENP8 block-1 74.1 (no result: Platelet DG rel)
CCCOc1ccc(C(=O)CCN2CCN(C(=O)OCC)CC2)cc1	none (no result: SENP8 block-2, SENP7 inh, SENP6 inh, Platelet DG rel)
COCCNc1cnn(-c2ccccc2)c(=O)c1Cl	none
Nc1c(C(=O)NCc2ccc(F)cc2)c2nc3ccccc3nc2n1CCCN1CCOCC1	SENP8 block-2 80, SENP7 inh 57, SENP6 inh 78
Cc1occc1C(=O)N/N=C/c1ccc(OCc2ccccc2)cc1	SENP8 block-2 80.1, SENP7 inh 90.4, SENP6 inh 90.0
COc1ccc(N=[N+]([O-])c2ccc(OC)cc2)cc1	SENP8 block-1 41 (no result: SENP8 block-2, SENP7 inh, SENP6 inh, HSP90 inh, Platelet DG rel)
CCOC(=O)N1CCN(C(=O)CCCN2C(=O)CSc3nc(C)cc(C)c32)CC1	Platelet DG rel 53.3
COc1ccc(S(=O)(=O)Nc2cc3c4c(c2)CCN4C(=O)CC3)cc1OC	none (no result: HSP90 inh)
O=c1c(C(c2ccc(F)cc2)c2c(O)nc3n(c2=O)CCS3)c(O)nc2n1CCS2	none
Cc1ccc(S(=O)(=O)N2CCC(C(N)=O)CC2)cc1[N+](=O)[O-]	none
Cc1ccc(S(=O)(=O)N2CCN(C(=O)COC(=O)COc3ccc(Cl)cc3C)CC2)c(C)c1	none (no result: SENP8 block-2, SENP7 inh, SENP6 inh, HSP90 inh, Platelet DG rel)
CC(C)c1ccc(-c2cc(C(=O)NN3CCN(C)CC3)c3ccccc3n2)cc1	Platelet DG rel 54
Cn1c(=O)c2c(-c3ccccc3)n(-c3ccc(N)cc3)cc2n(C)c1=O	SENP8 block-1 60.4 (no result: SENP8 block-2, SENP7 inh, SENP6 inh, HSP90 inh, Platelet DG rel)
COC(=O)c1[nH]c2ccccc2c1NC(=O)C(C)N1CC(C)OC(C)C1 (stereo unspecified)	none
CC(CCC(C)C(C)(C)C)[C@@H]1CC[C@H]2C3C[C@H](OS(O)(=S)=S)[C@H]4C[C@H](OS(O)(=S)=S)[C@@H](OS(O)(=S)=S)C[C@]4(C)[C@H]3CC[C@]12C (stereo partly specified) (tested in a mixture with another compound)	SENP8 block-2 54 (no result: HSP90 inh, Platelet DG rel)
O=C(CSc1ncccc1-c1nc2ccccc2[nH]1)NC1CC1	none
CCCCOC(=O)CCc1c(C)[nH]c(=O)c(C#N)c1C	Platelet DG rel 61
COC(=O)C1=C(CN2CCc3ccccc32)NC(=O)NC1c1cc(C)ccc1C (stereo unspecified)	none
COc1cc(OC)c(C(=O)/C=C/c2ccccc2)c(O)c1O	SENP8 block-1 45 (no result: HSP90 inh)
O=C1/C(=C\c2ccc(-c3ccccc3Cl)o2)SC(=S)N1CC1CCCO1 (stereo unspecified)	SENP8 block-1 44
O=C(Nc1ccccc1)Nc1cccc(Cl)c1Cl	SENP7 inh 55, SENP6 inh 74
Oc1ccc(/C=N/N=C(c2ccccc2)c2ccccc2)c(O)c1O	SENP8 block-1 34 (no result: SENP8 block-2, SENP7 inh, SENP6 inh, Platelet DG rel)
CN(C)C(CNC(=O)c1c(F)cccc1Cl)c1ccco1 (stereo unspecified)	none
COC(=O)c1cn(CC(=O)Nc2ccccc2C)c2ccccc12	none
Cc1cc(C)c(N2C(=O)CC(Sc3ccccc3N)C2=O)c(C)c1 (stereo unspecified)	none (no result: SENP8 block-2, SENP7 inh, SENP6 inh, HSP90 inh, Platelet DG rel)
C/C=C/c1ccc2c(c1)O[C@H](CN(C)C(=O)NC1CCCC1)[C@H](C)CN([C@H](C)CO)S2(=O)=O	none (no result: SENP8 block-2, SENP7 inh, SENP6 inh, HSP90 inh, Platelet DG rel)
O=c1oc(-c2ccc([N+](=O)[O-])cc2)nc2ccc(O)cc12	SENP8 block-2 95, SENP7 inh 100, SENP6 inh 95, Platelet DG rel inconclusive
Cc1nnc(SCc2cc(=O)[nH]c(/N=C(\N)Nc3ccccc3)n2)s1	none
O=C(NNc1ccc([N+](=O)[O-])cn1)Nc1ccc(N=Nc2ccccc2)cc1	SENP8 block-1 48 (no result: SENP8 block-2, SENP7 inh, SENP6 inh, HSP90 inh, Platelet DG rel)
C/C(=N/OC(=O)c1ccc(Cl)cc1Cl)c1oc(C)nc1C	SENP8 block-2 82.8, SENP7 inh 87.1, SENP6 inh 90.2
CC1Cc2ccccc2N1C(=O)c1ccc(F)c(S(=O)(=O)N2CCOCC2)c1 (stereo unspecified)	none (no result: HSP90 inh, Platelet DG rel)
COc1ccc(CCNC(=O)C2CCCN2C(=O)Nc2ccc(F)cc2)cc1OC (stereo unspecified)	none
CCCc1cc(C(=O)N2CCCC(N3CCN(c4ccccc4C)CC3)C2)n(C)n1 (stereo unspecified)	none
Cc1ccc(C(=O)c2c3ccccc3[n+]([O-])n2CCC(N)=O)cc1	none
O=C1/C(=C/N(C(=O)c2ccco2)c2ccc(Cl)cc2)Sc2ccccc21	HSP90 inh 16 (no result: SENP8 block-2, SENP7 inh, SENP6 inh)
